# Source: the supplement of paper PMC7366291
# Where a name gives a salt, the structure may show the parent alone.
# Tested on: Danio rerio Tg(wt1b:EGFP) embryo, pronephros
# Experiment: fraction of imaged embryos annotated as normal kidney; higher = less nephrotoxic; extreme values may be limits of the assay
# Conditions: 25 µM; exposure: 24-48 hpf
# Summary of the method: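 From 24 to 48 hpf at 28.5°C, dechorionated Tg(wt1b:EGFP) zebrafish embryos in 12-well plates were kept in 5 mM HEPES-buffered E3 with 0.003% PTU, 0.5% DMSO and 25 μM compound. Pronephroi were imaged by widefield fluorescence at 470 nm and judged by eye from maximum projections. Reported is the proportion of embryos per treatment in the normal-kidney category.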
row,SMILES,fraction of imaged embryos annotated as normal kidney
1,CC(=O)[C@@]1(O)CC[C@H]2[C@@H]3C[C@H](C)C4=CC(=O)C=C[C@]4(C)[C@@]3(F)[C@@H](O)C[C@@]21C [Fluorometholone],0.417
2,C[C@H](N)[C@H](O)c1cccc(O)c1 [Metaraminol bitartrate],0.667
3,CC(NCCc1ccc(O)cc1)C(O)c1ccc(O)cc1 (stereo not given) [Ritodrine hydrochloride],0.833
4,C=CCOc1ccccc1OCC(O)CNC(C)C (stereo not given) [Oxprenolol hydrochloride],0.75
5,O=C1c2ccccc2C(=O)C1c1ccccc1 [Phenindione],0.75
6,CCc1nn(CCCN2CCN(c3cccc(Cl)c3)CC2)c(=O)n1CCOc1ccccc1 [Nefazodone hydrochloride],0.727
7,CCN(CC)C(=S)SSC(=S)N(CC)CC [Disulfiram],0
8,CC[C@@]1(O)C(=O)OCc2c1cc1n(c2=O)Cc2cc3c(CN(C)C)c(O)ccc3nc2-1 [Topotecan],0.727
9,C#C[C@]1(O)CC[C@H]2[C@@H]3CCc4cc(O)ccc4[C@H]3CC[C@@]21C [Ethinylestradiol],0.667
10,CCN1CCN(c2cc3c(cc2F)c(=O)c(C(=O)O)cn3C2CC2)CC1 [Enrofloxacin],0.917
11,CCCCNc1c(C(=O)OCC)c(C)nc2c1cnn2CC [Tracazolate hydrochloride],0.917
12,CC(=O)N[C@@H](CC(C)C)C(=O)O [N-Acetyl-L-leucine],0.917
13,Cc1nc2ccccn2c(=O)c1CCN1CCC(C(=O)c2ccc(F)cc2)CC1 [Pirenperone],1
14,CC(=C(CCO)SSCC1CCCO1)N(C=O)Cc1cnc(C)nc1N (stereo in doubt) [Fursultiamine Hydrochloride],0.833
15,CCn1cc(C(=O)O)c(=O)c2cc(F)c(N3CCNC(C)C3)c(F)c21 (stereo not given) [Lomefloxacin hydrochloride],0.5
16,NC(=O)c1ncn([C@@H]2O[C@H](CO)[C@@H](O)[C@H]2O)n1 [Ribavirin],0.75
17,CN1[C@@H]2CC[C@H]1C[C@@H](OC(=O)c1c[nH]c3ccccc13)C2 [Tropisetron hydrochloride],0.667
18,CCC1=C(C)CN(C(=O)NCCc2ccc(S(=O)(=O)NC(=O)N[C@H]3CC[C@H](C)CC3)cc2)C1=O [Glimepiride],0.917
19,COc1ccccc1N1CCN(CC(O)COc2cccc3ccccc23)CC1 (stereo not given) [Naftopidil dihydrochloride],0.833
20,COc1c(N2CCNC(C)C2)c(F)cc2c(=O)c(C(=O)O)cn(C3CC3)c12 (stereo not given) [Gatifloxacin],0.917

row,SMILES,fraction of imaged embryos annotated as normal kidney
1,C=C1C[C@H]2[C@@H]3C=C(C)C4=CC(=O)CC[C@]4(C)[C@H]3CC[C@]2(C)[C@@]1(OC(C)=O)C(C)=O [Melengestrol acetate],0.917
2,COC(=O)C1=C(C)NC(C)=C(C(=O)OCCN(C)Cc2ccccc2)C1c1cccc([N+](=O)[O-])c1 (stereo not given) [Nicardipine hydrochloride],0.909
3,O=S(=O)(O)c1cc(O)ccc1O [Ethamsylate],0.917
4,COc1cc(N)c(Cl)cc1C(=O)NC1CCN(Cc2ccccc2)CC1 [Clebopride maleate],0.917
5,CCCCC1C(=O)N(c2ccccc2)N(c2ccccc2)C1=O [Phenylbutazone],0
6,CC(=O)Oc1ccc(C(c2ccc(OC(C)=O)cc2)c2ccccn2)cc1 [Bisacodyl],0.917
7,Cc1onc(-c2c(F)cccc2Cl)c1C(=O)N[C@@H]1C(=O)N2[C@@H]1SC(C)(C)[C@@H]2C(=O)O [Flucloxacillin sodium],0.833
8,CCCCCCCCNC(C)C(O)c1ccc(SC(C)C)cc1 (stereo not given) [Suloctidil],0
9,COc1ccc(-c2ccc3cc(C(=O)O)ccc3c2)cc1C12CC3CC(CC(C3)C1)C2 [Adapalene],0.833
10,Cn1c(=O)c2c(ncn2CC2OCCO2)n(C)c1=O [Doxofylline],0.917
11,COc1ccccc1OCC(O)COC(N)=O (stereo not given) [Methocarbamol],0.833
12,CN(CCCCCCCCCCN(C)C(=O)Oc1cccc([N+](C)(C)C)c1)C(=O)Oc1cccc([N+](C)(C)C)c1 [Demecarium bromide],1
13,COc1ccccc1N1CCN(CCCNc2cc(=O)n(C)c(=O)n2C)CC1 [Urapidil hydrochloride],0.917
14,CCC(=O)[C@@]1(C)[C@H](C)C[C@H]2[C@@H]3CCC4=CC(=O)C=C[C@]4(C)[C@H]3[C@@H](O)C[C@@]21C [Rimexolone],0.333
15,Nc1nnc(-c2cccc(Cl)c2Cl)c(N)n1 [Lamotrigine],0.9
16,Nc1ccc(S(=O)(=O)Nc2cnc3ccccc3n2)cc1 [Sulfaquinoxaline sodium salt],1
17,CC(=O)NS(=O)(=O)c1ccc(N)cc1 [Sulfacetamide sodic hydrate],1
18,c1ccc([C@H]2CN3CCSC3=N2)cc1 [Levamisole hydrochloride],0.917
19,CC[N+](CC)(CC)CCOc1cccc(OCC[N+](CC)(CC)CC)c1OCC[N+](CC)(CC)CC [Gallamine triethiodide],0.833
20,Cc1ccc(NC(=O)c2ccc(CN3CCN(C)CC3)cc2)cc1Nc1nccc(-c2cccnc2)n1 [Imatinib],1
